Hits are enriched below; roughly 0.86% of the tested compounds scored in any of these assays.
A1 inh: inducers of caspase activity in MEF A1-2A-BIM cells, primary screen, A1 inhibitor project, cell-based, CaspaseGlo luminescence; caspase-Glo luminescence, 3 h; percent of clofoctol signal, DMSO as zero; caspase activation, % (test concentration not listed); hit rate 0.51% among 21,000; AID 2241, 2010;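 active = most replicate scores above 10, or exactly half above 10 with mean activity above 10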;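 also: effector caspase 3 and 7 activity cleaving a DEVD luciferin substrate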
BJeLR viab HTS: BJeLR cell viability loss, primary screen, luminescence, CellTiterGlo ATP; viability loss activity score, % (test concentration not listed); hit rate 0.64% among 30,000; BJeLR fibroblasts viability, 48 h; HRASV12, hTERT and SV40 LT/ST transformed; in the data active = viability loss activity score above about 50%;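 also: higher score means fewer live cells and less ATP luminescence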
Starred values were filed as active, the others as inactive; x = no result shown.

SMILES	A1 inh	BJeLR viab HTS
CCCCC1CCC(C(=O)Nc2c3c(nn2-c2ccc(F)cc2)CS(=O)(=O)C3)CC1 (stereo unspecified)	15*	0
O=C(NCc1ccc(-c2cccs2)cc1)C1=Cc2ccccc2OC1	2	1
Cn1cc(C2=C(c3cn(CCCSC(=N)N)c4ccccc34)C(=O)NC2=O)c2ccccc21	4	56*
CC1(C)N=C(NC(=O)NC(=O)c2ccccc2Cl)N(c2ccccc2)O1	1	-3
COc1ccc2[nH]c3c(=O)n(CC(=O)N4CCN(c5ccc(F)cc5)CC4)c(=S)[nH]c3c2c1	4	-2
CCCC(=O)N1CCc2cc(OC)c(OC)cc2C1COc1ccc(OC)cc1 (stereo unspecified)	0	3
O=C1Nc2ccccc2/C1=C\c1c(Cl)[nH]c2ccccc12	2	27
CSc1nn(-c2ccccc2)cc1C(=O)N1CCCCC1	1	2
O=C(Cn1c2ccccc2c2cn[nH]c(=O)c21)NCCC1=CCCCC1	-1	-2
Cc1cc(C)nc(NC(N)=NCc2ccccc2Cl)n1	-1	77*
COc1cc2ncnc(Nc3cccc(O)c3)c2cc1OC	12*	-4
CCC(Sc1nncn1C)C(=O)Nc1ccc(OC(F)(F)F)cc1 (stereo unspecified)	0	-3
Clc1cccc(N2CCN(c3c4c(nc5ccc(Cl)cc35)CCC4)CC2)c1	x	-1
C/C=C(\C)C(=O)O[C@@H]1[C@@H](OC(C)=O)C2[C@@]3(C)CC[C@H](OC4CC(OC)C(OC5CC(OC)C(OC6CC(OC)C(OC7OC(C)C(OC8OC(CO)C(O)C(O)C8O)C(OC)C7O)C(C)O6)C(C)O5)C(C)O4)CC3=CC[C@@]2(O)[C@@]2(O)CC[C@H](C(C)=O)[C@@]12C (stereo partly specified)	1	-14
C[C@H](CO)N1C[C@H](C)[C@H](CN(C)Cc2ccc(C(=O)Nc3ccccc3N)cc2)Oc2ccc(N(C)C)cc2C1=O	x	15
Cn1c2ccccc2c2c3c(c4c5ccccc5n(CCC#N)c4c21)CNC3=O	28*	21
CCc1cc(C)cc(OCCn2cc(C=C3C(=O)NC(=O)NC3=O)c3ccccc32)c1	39*	1
CC(=O)O[C@H]1C(=O)[C@@]2(C)C([C@H](OC(=O)c3ccccc3)[C@]3(O)C[C@H](OC(=O)[C@H](O)[C@@H](NC(=O)c4ccccc4)c4ccccc4)C(C)=C1C3(C)C)[C@]1(OC(C)=O)CO[C@@H]1C[C@@H]2O (stereo partly specified)	2	50*
O=C(Nc1ccc([N+](=O)[O-])cc1Cl)c1cc(Cl)ccc1O	-7	99*
CC1CCCC[C@H]2C(=O)C=C[C@H](O)[C@@H]2CC(=O)O1 (stereo partly specified)	0	62*
CC(C)C[C@@H](/C=C/S(C)(=O)=O)NC(=O)[C@H](CC(C)C)NC(=O)[C@H](CC(C)C)NC(=O)OCc1ccccc1	-2	116*
CC(C)NC(=O)CSc1nc(-c2ccc(F)cc2)cc(C(F)(F)F)n1	0	-6
CCCc1cc(=O)oc2c(C)c(OC(C)C(=O)O)ccc12 (stereo unspecified)	0	-1
O=C(/C=C/Oc1ccc(Cl)cc1)c1ccc(Br)cc1	11*	8
COC(=O)c1ccc(NC(=O)CC2C(=O)N(c3ccc(F)cc3)C(=O)N2C2CCCC2)cc1 (stereo unspecified)	x	1
SMILES	A1 inh	BJeLR viab HTS
Cc1ccc(Oc2ncc(C(F)(F)F)cc2Cl)c2c1CCC2	-1	1
Cc1nc2ccc(C(F)(F)F)cc2n1CCc1ccccc1	0	2
CCCn1c(-c2cccs2)n[nH]c1=O	x	-1
Cc1cc(C)cc(NC(=O)Cn2c(=O)c3cccn3c3ccccc32)c1	56*	17
COc1ccc(Cc2nc3c4cnn(-c5c(F)c(F)cc(F)c5F)c4ncn3n2)cc1OC	1	-2
Cc1cc(C)cc(NC(=O)Nc2ccccc2C(=O)Nc2cc(C)cc(C)c2)c1	2	-3
CC1(C)CC(=O)C2=C(C1)Nc1[nH]c(=S)[nH]c(=O)c1C2c1cccs1 (stereo unspecified)	0	15
CCC1CN2CCc3cc(OC)c(OC)cc3[C@@H]2C[C@@H]1C[C@H]1NCCc2cc(OC)c(OC)cc21 (stereo partly specified)	17*	86*
COC(=O)c1ccc(Nc2cc(C)nc3ccccc23)cc1	-1	62*
Cn1nc(OC(C)(C)C(=O)Oc2ccc(Cl)cc2Cl)cc1C(F)(F)F	-1	0
Cc1cc(Sc2nnc(/N=C/N(C)C)s2)c2ccccc2n1	0	54*
COC(=O)c1ccc(CSc2nncn2N)o1	1	6
C[C@@H]1O[C@@H](O[C@H]2[C@H](O[C@H]3[C@H](O)[C@@H](C(=O)O)O[C@@H](O[C@H]4CC[C@@]5(C)C(CC[C@]6(C)C5CC[C@]57OC[C@@]8(CCC(C)(C)CC85)[C@H](O)C[C@]76C)C4(C)C)[C@@H]3O[C@@H]3O[C@H](CO)[C@@H](O[C@@H]4OC[C@@H](O)[C@H](O)[C@H]4O)[C@H](O)[C@H]3O)O[C@H](CO)[C@H](O)[C@@H]2O)[C@H](O)[C@H](O)[C@H]1O (stereo partly specified)	-1	6
O=C(NCCOc1ccccc1)c1ccc(=O)[nH]c1	-1	-1
CC(C)c1ccc2c(c1)CCC1[C@](C)(C(=O)O)CCC[C@]21C (stereo partly specified)	0	2
C=C1C(=O)O[C@H]2C3=C(C)CCC[C@]3(C)C(=O)C[C@@H]12	-1	53*
CCOc1ccc(NC(=O)CN2C(=O)C3(OCCCO3)c3ccccc32)cc1	1	-2
COc1cccc(NC(=O)Cn2ncc3c4ccccc4n(Cc4ccccc4)c3c2=O)c1	17*	3
CN(C)/C=N/c1nnc(SCC(=O)c2ccc(F)cc2)s1	0	2
CC1CCC/C=C/C(=O)c2c(O)cc(O)cc2CC(=O)O1 (stereo unspecified)	0	4
C[C@@H]1O[C@@H](O[C@H]2CC[C@@]3(C)C(CC[C@]4(C)C3CC=C3C5CC(C)(C)CC[C@]5(C(=O)O[C@@H]5O[C@H](CO)[C@@H](O)[C@H](O)[C@H]5O)CC[C@]34C(=O)O)C2(C)C)[C@H](O)[C@H](O)[C@H]1O (stereo partly specified)	0	1
O=c1oc(Cl)c(Cl)c2ccccc12	5	55*
CCC(Sc1nc2cc3c(cc2c(=O)n1Cc1ccco1)OCO3)C(=O)NCc1ccc(C)cc1 (stereo unspecified)	15*	6
Cc1nn(-c2ccccc2)c(N)c1C(N)=S	-1	2
CSc1ccccc1NC(=O)CSc1nc2ccc(C)cc2[nH]1	1	-2
SMILES	A1 inh	BJeLR viab HTS
CCN1CCCC1CNC(=O)c1ccc2c(c1)sc1nc(-c3ccc(C)cc3)cn12 (stereo unspecified)	8	95*
CCc1c(C)c(C#N)c2nc3ccccc3n2c1NCCC(C)C	0	-3
O=C(Nc1ccccc1)c1cc([N+](=O)[O-])ccc1Cl	0	-3
C=C(C)C(=O)O[C@H]1[C@H]2C(=C)C(=O)O[C@@H]2C[C@@H](C)[C@@H]2O[C@@H]2C(=O)[C@](C)(O)[C@@H]1OC(C)=O	1	32
O=c1oc(-c2ccccn2)nc2ccccc12	-5	-1
COC(=O)C[C@H]1C(C)(C)C2(Cl)O[C@@]34CC2C(=O)[C@]1(C)C3CC[C@]1(C)C4=CC(=O)O[C@H]1c1ccoc1 (stereo partly specified)	0	-4
On1onc2c3cc(-c4ccccc4)nc3ccc21	-2	61*
